# FLuc modulator – qHTS profiling assay for firefly luciferase inhibitor/activator using purifed enzyme and Km concentrations of substrates (counterscreen for miR-21 project) | purified FLuc, Km substrates, luminescence inhibition | Potency, µM (titrated, usually from 57.5 µM), for the others: top-dose activity change, negative = inhibition, hits mostly inhibitors | AID 588342, 2011 | 360,000 tested, 6.9% active | Luciferin 4-monooxygenase (Photinus pyralis), P08659;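 further: plate controls were vehicle for no effect and reference inhibitor for full effect; nearly all actives have a fitted effect of over 55% in size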
# Target sequence (P08659 whole entry, looked up): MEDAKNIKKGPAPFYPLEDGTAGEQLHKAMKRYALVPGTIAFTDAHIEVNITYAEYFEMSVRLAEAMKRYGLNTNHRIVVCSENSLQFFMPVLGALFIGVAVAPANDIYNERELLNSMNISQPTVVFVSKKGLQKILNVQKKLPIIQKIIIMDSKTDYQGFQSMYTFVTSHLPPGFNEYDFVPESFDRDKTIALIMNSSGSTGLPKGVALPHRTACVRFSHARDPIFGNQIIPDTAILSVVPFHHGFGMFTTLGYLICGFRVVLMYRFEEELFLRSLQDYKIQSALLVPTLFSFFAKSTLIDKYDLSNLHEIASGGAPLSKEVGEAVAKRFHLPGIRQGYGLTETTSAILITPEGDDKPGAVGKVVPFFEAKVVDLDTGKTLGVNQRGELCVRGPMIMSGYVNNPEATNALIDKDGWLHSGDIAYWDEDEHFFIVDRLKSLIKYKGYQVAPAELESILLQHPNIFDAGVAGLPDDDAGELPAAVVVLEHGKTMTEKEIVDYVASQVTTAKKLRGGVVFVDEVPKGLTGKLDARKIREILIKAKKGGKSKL
#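 Purified P. pyralis luciferase, 10 nM final, with Km-level 10 uM D-luciferin and 10 uM ATP in 50 mM Tris acetate pH 7.5, 10 mM Mg acetate, 0.01% Tween-20, 0.05% BSA; 6-point qHTS titration about 60 µM downward; luminescence read.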
# NPC1 promoter act – qHTS Assay for NPC1 Promoter Activators; Potency, µM (highest dose often 9.22 µM), without a hit: at the highest dose activation, actives largely listed as activators; AID 485313, 2010; 320,000 tested, 2.4% active; Huh7 NPC1 promoter luciferase reporter, 24 h; further: % of control where 0% means no effect; nearly all actives have a fitted effect of over 60% in size
#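 Compounds in DMSO were transferred onto Huh7 NPC1-luciferase reporter cells pre-incubated 2 h; after 24 h at 37 °C, Amplite reagent was dispensed and luminescence recorded 10 min later.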
# SMN2 splice enh – qHTS Assay for Enhancers of SMN2 Splice Variant Expression; HEK293 SMN2-luciferase splicing reporter, luminescence, 30-36 h; Potency, µM (top dose mostly 46.1 µM), for inactives: at the top dose activity change, positive = activation, usual class: activators; 210,000 tested, 2.8% active; further: % of control where 0% means no effect; nearly all actives have a fitted effect of over 55% in size
#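 qHTS luciferase splicing reporter: luminescence rises when SMN2 exon 7 is included in transfected HEK293 cells. Compound exposure lasted 30-36 h at 37C, with 4.5 mM final sodium butyrate as control, followed by a ONE-Glo read.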
# ELG1 DNA repair – qHTS screen for small molecules that inhibit ELG1-dependent DNA repair in human embryonic kidney (HEK293T) cells expressing luciferase-tagged ELG1. HEK293T ELG1-luciferase reporter, luminescence, 16 h; DNA damage induced by 5-fluorouridine. Potency, µM (doses to about 46.1 µM), without a hit: at the highest dose activity change, negative = inhibition, hits mostly inhibitors. 330,000 tested, 2.3% active. AID 504467, 2011; further: on the % scale 0 is the no-effect control and ±100 the full control effect; nearly all actives have a fitted effect of over 55% in size
#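 In this reporter screen, reduction of luminescence relative to DMSO vehicle indicated activity. Compounds and 5-fluorouridine were added together to 2,000 cells per well, incubated for 16 hr at 37 °C, then developed with ONE-Glo.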
# Rab9 prom act – qHTS Assay for Rab9 Promoter Activators; Potency, µM (doses to about 9.22 µM), for inactives: at the top dose activation, negative = inhibition, most hits filed as activators; 320,000 tested, 2.8% active; Huh7 Rab9 promoter-luciferase reporter, luminescence, 24 h; further: % of control where 0% means no effect; nearly all actives have a fitted effect of over 60% in size
#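 Promoter activation is measured as luciferase luminescence in Huh7 cells stably transfected with a Rab9 promoter–luciferase construct, following 24 h compound exposure at 37 °C and 10 min reagent incubation at ambient temperature.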
# ELG1 genotoxic – qHTS screen for small molecules that induce genotoxicity in human embryonic kidney (HEK293T) cells expressing luciferase-tagged ELG1; 330,000 tested, 1.3% active; Potency, µM (titrated, usually from 46 µM), for the others: at the top dose activity change, positive = activation, hits mostly activators; HEK293T ELG1-luciferase reporter, luminescence, 16 h; further: % of control where 0% means no effect; nearly all actives have a fitted effect of over 60% in size
#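 After overnight (16 hr) compound treatment at 37 °C, ELG1-luciferase HEK293T cells were lysed with ONE-Glo; luminescence quantified 30 min later at room temperature.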
# * hit, by the source's call; ? = inconclusive; · = no result shown; [ ] = another dose, or the depositor's remark. An excerpt weighted towards active compounds, which were near 9.3% of everything screened. The call rests on the fitted dose curve; in most records, active means well fitted curve in the direction sought with a large enough effect; inconclusive means small, poorly fitted or top-dose-only effect, or another doubt; inactive means no such curve, though single readings can be large; an effect the other way counts as inactive or inconclusive. Potency means the concentration at half of the fitted maximal effect.
SMILES,FLuc modulator,NPC1 promoter act,SMN2 splice enh,ELG1 DNA repair,Rab9 prom act,ELG1 genotoxic
CC(=O)c1ccc(NC(=O)CSc2nnc(NC(=O)NC3CCCCC3)s2)cc1,0.48µM*,·,·,·,·,·
Brc1ccc(-c2nc(N/N=C/c3cccnc3)c3ccccc3n2)cc1,0.21µM*,2.8µM*,13µM*,?,2.5µM*,?
c1ccc(NCC2OCc3ccccc3CO2)cc1,24µM*,4µM*,16µM*,?,2.5µM*,?
CCOc1ccc(N2CC(NC(=O)C3CC3)CC2=O)cc1 (stereo unspecified),-4%,·,·,·,·,·
CCOc1ccc(-c2cc(CCCC(=O)NCCc3ccc(OC)c(OC)c3)no2)cc1,11µM*,·,-62%,·,·,·
COC(=O)CN(C)C(=O)c1cccc(OC2CCN(S(=O)(=O)N(C)C)CC2)c1,-7%,2%,·,-5%,5%,0%
COc1ccccc1C(=O)Nc1cc(C)c(OCC(=O)N2CCOCC2)c(C)c1,?,-3%,·,3%,12%,5%
Cc1nc2cc(NC(=O)Nc3cccc4ccccc34)ccc2n1C,0.95µM*,3.2µM*,4µM*,?,0.89µM*,?
Cc1ccc(NC(=O)C2CCN(S(=O)(=O)c3cccc4nonc34)CC2)nc1,-1%,-1%,·,21µM*,5%,-13%
CCn1c(SCC(=O)Nc2nccs2)nnc1-c1ccc(S(=O)(=O)N2CCCCC2)cc1,4%,1%,·,21µM*,0%,-17%
O=C(Nc1cccc(C(=O)Nc2cccc(Br)c2)c1)c1ccccc1,?,-2%,·,-25%,15%,-2%
CC(C)(C)NC(=O)Nc1ccc2nccnc2c1,24µM*,3.5µM*,?,?,3.5µM*,?
CCN(CC)C(=O)[C@H]1C[C@H](CC(=O)NCCCOC)C(=O)N2CCc3c([nH]c4cc(-c5ccco5)ccc34)[C@]12C,·,·,·,-25%,·,-1%
Cc1cc(C)c(S(=O)(=O)N2CCc3ccccc32)c(C)c1,-4%,-5%,·,12%,-3%,0%
COc1ccc(-c2cc(C(=O)NCCCn3ccnc3)c3ccccc3n2)c(OC)c1,-4%,-2%,·,-8%,-2%,3%
CCCCOc1ccc(Br)cc1CSC(=N)N,4%,-30%,-67%,23µM*,-30%,-8%
COCCn1c(SCC(=O)c2c(N)n(C3CC3)c(=O)[nH]c2=O)nc2ccccc21,·,-1%,·,-3%,1%,0%
CCC(Oc1ccccc1)C(=O)Nc1nc2ccccc2[nH]1 (stereo unspecified),?,17%,8%,?,15%,26%
Cc1cccc(CNc2ncnc3ccc(-c4ccc5c(ccn5C)c4)cc23)c1,?,-3%,·,·,-5%,·
O=C(Nc1ccccc1C(F)(F)F)c1noc2c1CCCCC2,2.7µM*,·,11µM*,·,·,·
C(#CC1CCCCC1)c1ccc2c(c1)COc1c3ccccc3nn1-2,4.8µM*,?,·,?,?,19%
Cc1ccc(NC(=O)c2cc3ccccc3o2)nc1,1.9µM*,4µM*,·,?,3.2µM*,0.73µM*
Nc1nc2c(c(=O)[nH]1)C(c1cccc3ccccc13)C1=C(N2)c2ccccc2C1=O (stereo unspecified),-12%,-11%,4%,-5%,1%,0%
CCOC(=O)Cc1csc(NC(=O)c2ccco2)n1,?,?,7.9µM*,?,?,16µM*
CCC(=O)NCc1csc(-c2cccs2)n1,-8%,20%,·,?,?,10%
SMILES,FLuc modulator,NPC1 promoter act,SMN2 splice enh,ELG1 DNA repair,Rab9 prom act,ELG1 genotoxic
O=C(c1cc2cc(Cl)ccc2o1)N1CCCCCC1,2%,?,·,?,4µM*,13%
CCC(C)Oc1cc(-c2ccnc(Nc3cccc(Cl)c3)n2)ccn1 (stereo unspecified),-7%,1%,·,?,-16%,-12%
CCOCCN(C(=O)c1ccccc1Cl)c1cccc(C)c1C,4%,-2%,·,10%,0%,0%
CC(=O)N1CCN(c2ccccc2NC(=O)COc2ccc(Cl)cc2Cl)CC1,-16%,7%,13%,?,-2%,-21%
O=C(/C=C/c1ccc(F)cc1)NCCC1=CCCCC1,15µM*,?,?,?,?,13%
Cn1cc(C(=O)c2ccc(Cl)cc2Cl)cc1C(=O)N/N=C(\N)COc1ccc(F)cc1,3%,-5%,4%,-19%,-1%,-14%
Cc1onc(-c2ccccc2)c1C(=O)N/N=C/C(Br)=C/c1ccccc1,-4%,2%,-59%,-23%,-4%,?
Cc1ccc(-c2nc3n(n2)Cc2ccccc2-3)cc1,0.3µM*,3.5µM*,1.3µM*,?,3.2µM*,?
CC(NC(=O)CN1CCN(CC(=O)Nc2ccccc2Cl)CC1)c1ccc(Br)cc1 (stereo unspecified),·,0%,·,-23%,0%,-5%
Clc1ccccc1-c1nc2ccccc2[nH]1,8.5µM*,2.8µM*,·,?,2µM*,?
NS(=O)(=O)c1cccc(NC(=O)CCS(=O)(=O)c2ccc(Cl)cc2)c1,0%,-2%,-11%,-11%,-7%,5%
Cc1ccc(CN(C(=O)COc2ccc(Cl)c(C)c2)C2CCS(=O)(=O)C2)o1 (stereo unspecified),-12%,·,9%,·,·,·
Clc1cc(Sc2ccc(Br)cc2)nnc1-c1ccccc1,1%,-2%,-16%,-8%,8%,-4%
Fc1ccc(N/N=C/C=C/c2ccccc2)c(F)c1,27µM*,?,?,?,?,?
O=C(Nc1ccccc1)Nc1nc(-c2ccccc2)cs1,?,22%,·,24%,23%,2%
O=C(CCC1CCCN(c2ncccn2)C1)NCc1ccc(F)c(F)c1 (stereo unspecified),1%,-3%,·,-2%,-3%,-1%
COc1cc(/C=N/OCC(=O)NC23CC4CC(CC(C4)C2)C3)ccc1OCc1ccccc1,15µM*,11%,·,-22%,16%,11%
CCCCCCN1C=CC(=C/C=C(\C#N)C(=O)OCC)C=C1,9%,-1%,-7%,-2%,-5%,-7%
COc1cccc(CN(C(=O)Cc2c[nH]c3ccccc23)C(C(=O)NC2CCCCC2)c2cccs2)c1 (stereo unspecified),8%,-7%,-28%,18µM*,0%,-18%
CCOc1cc(-c2ccccc2)nc(N)n1,?,?,0%,?,?,22%

# Source: PubChem
